Screen size: about 360,000 compounds; about 11,000 (3.1%) were called active. Not shown: some 2% with an inconclusive outcome. The list comes from a sample in which actives are over-represented; it also holds similar structures and randomly drawn compounds. A number with no mark means an inactive call. Cut-off read from the data, not from the text of the source: active = fluorescence intensity above about 16000; inconclusive = no clear call, values can overlap the other calls; inactive = below that.
Assay: compound fluorescence in toxin protease inhibitor counterscreen, primary screen, artefact control for toxin protease inhibitor project, biochemical, multiplex microsphere, HTS (AID 624483)
Conditions: compound autofluorescence counterscreen, microsphere flow cytometry; stronger effect = higher value

| SMILES | fluorescence intensity |
| --- | --- |
| O=C(Nc1ccc(Cl)cn1)c1cnn2cccnc12 | 4840 |
| Cc1cc2c(cc1C)N1C(=O)c3cc4ccccc4cc3NC(=O)C1C(=O)N2 (stereo not drawn) | 5850 |
| COc1cccc(-c2cnc3c(NC(C)=O)cc(-c4cc(F)ccc4OC)cn23)c1 | 2980 |
| CCc1nc2c(OCCOc3ccccc3)cccn2c1N(C)C(=O)c1cccs1 | 3880 |
| COc1ccc(Cl)cc1NC(=O)CN(C)C(=O)CNC(=O)C12CC3CC(CC(C3)C1)C2 | 22500 (active) |
| O=C(NCc1ccc(F)cc1)c1cc(C2CCCCN2C(=O)C2CCCCC2)on1 (stereo not drawn) | 3660 |
| CC(C)CNC(=S)NC(=O)c1ccc(Cl)cc1 | 2350 |
| Cc1ccn(CC(=O)N2N=C(C(F)F)CC2(O)C(F)F)n1 (stereo not drawn) | 2400 |
| CCNC(=O)C1(C)CCCN(C(=O)c2ccc3ccccc3n2)C1 (stereo not drawn) | 2790 |
| CC1CC(C)CN(CC(=O)Nc2ccc(S(N)(=O)=O)cc2)C1 (stereo not drawn) | 4900 |
| CCc1nc2c(OCc3ccc(C(F)(F)F)cc3)cccn2c1N(C)C(=O)CC(C)C | 3820 |
| COc1ccc(/C=N/Nc2nc(-c3ccc(C)cc3)c(C#N)c(=O)[nH]2)cc1 | 3690 |
| O=C(NCc1ccc2c(c1)OCO2)C12CC3CC(CC(C3)C1)C2 | 21300 (active) |
| CCN1C(=O)[C@@H]2[C@@H]3CN(S(=O)(=O)c4ccccc4C)[C@@H](c4ccc(Cl)cc4)[C@@H]3C(=O)C[C@@H]2C1=O | 5460 |
| CC1CCc2c(nc3ncnn3c2Nc2ccc(OC(F)(F)F)cc2)C1 (stereo not drawn) | 5260 |
| COc1cc(NC(=O)c2cc(-c3ccc(F)cc3OC(C)C)n[nH]2)cc(OC)c1OC | 3570 |
| COc1ccc(N2CC(C)Cn3c2nc2c3c(=O)n(Cc3ccccc3F)c(=O)n2C)c(OC)c1 (stereo not drawn) | 5760 |
| O=S(=O)(NCc1ccccn1)c1ccc(F)cc1 | 11500 |
| O=C(Nc1ccc(N2CCN(C(=O)c3ccccc3)CC2)c(Cl)c1)c1ncn[nH]1 | 4940 |
| COc1ccc(-c2nnc(-c3ccc4ccccc4c3)o2)cc1 | 3860 |
| Cc1ccc(S(=O)(=O)N(CC(=O)NCCSC2CCCCC2)c2ccccc2F)cc1 | 7650 |
| Cc1cc(C)cc(NC(=O)COC(=O)c2cc(C)oc2C)c1 | 4090 |
| CC(=O)Nc1cc(-c2cccc(CO)c2)cn2c(-c3cccc(C(F)(F)F)c3)cnc12 | 3820 |
| CCC(=O)N1CCCC1(C)C(=O)Nc1ccc2c(c1)CCN2C(C)=O (stereo not drawn) | 4080 |

| SMILES | fluorescence intensity |
| --- | --- |
| CCn1c(=O)cc(OCC(=O)NCCCN2CCN(c3cccc(Cl)c3)CC2)c2ccccc21 | 20500 (active) |
| O=[N+]([O-])c1ccccc1SNc1ccccn1 | 2510 |
| COC(=O)c1ccccc1NS(=O)(=O)c1ccc2[nH]c(=O)[nH]c2c1 | 2520 |
| O=C1CN(C(=O)COC(=O)/C=C/c2ccc(F)cc2)c2ccccc2N1 | 2990 |
| O=C(NCc1ccccc1Cl)C1CCN(S(=O)(=O)c2cccc3nonc23)CC1 | 3550 |
| COc1ccc(C(=O)NC(=S)Nc2ccccc2N2CCN(S(C)(=O)=O)CC2)cc1OC | 22100 (active) |
| Cc1nc(SCC(=O)N2CCc3ccccc3C2)c2c(C)c(C)sc2n1 | 5870 |
| CC1CCC(NC(=O)c2ccc(N3CCCC3=O)cc2)CC1 (stereo not drawn) | 21800 (active) |
| Cc1nc2c(OCc3ccc(Cl)cc3Cl)cccn2c1N(C)CC1CC1 | 3540 |
| COc1cc(CNc2ncnc3c2ncn3[C@H]2CN(Cc3cccs3)C[C@@H](CO)O2)cc(OC)c1OC | 2940 |
| COc1ccc2c(c1)C(C)=CC(C)(C)N2C(=O)Nc1ccccc1 | 2880 |
| CCCOc1ccc(C2NC(=O)NC(c3ccccc3)=C2C(C)=O)cc1OCC (stereo not drawn) | 16800 (active) |
| Fc1ccccc1OCCCCn1cncn1 | 5750 |
| O=C(CSc1nnc(-c2ccc(NS(=O)(=O)c3ccccc3)cc2)o1)NCC1CCCO1 (stereo not drawn) | 3540 |
| CCOC(=O)c1c(-c2ccccc2)oc2ccc(OC(=O)N(C)C)cc12 | 18300 (active) |
| Cn1c(=O)[nH]c(=O)c2c1nc(NCCCn1ccnc1)n2Cc1cccc(Br)c1 | 4650 |
| CN(C)C(=O)c1cccc(-c2cnc3c(NC=O)cc(-c4ccc(F)cc4)cn23)c1 | 3680 |
| CN1C(=O)[C@H]2[C@@H](/C=C/c3ccccc3)N3C(=O)CN(Cc4ccc(-c5ccccc5)cc4)C(=O)[C@@]3(C)[C@H]2C1=O | 3800 |
| Cn1c(=O)[nH]c(=O)c2c1nc(Br)n2CCCCSc1nc2ccccc2o1 | 24200 (active) |
| COc1ccc(C(C)C)cc1-c1ccc2nncn2c1 | 3610 |
| O=C(NCCCN1CCCCC1)C1CC(=O)N(CCc2ccccc2)C1 (stereo not drawn) | 5320 |
| COc1cccc(CN(C)C(=O)CC[C@H]2O[C@@H](n3cnc4c(NC(=O)c5ccccc5)ncnc43)[C@H](O)[C@@H]2O)c1 | 5840 |
| O=C(c1cc(-c2ccncc2)nc2ccccc12)N1CCC2(CC1)OCCO2 | 23100 (active) |
| COc1cccc(CSc2nc3nc(C)cc(C)n3n2)c1 | 3360 |

| SMILES | fluorescence intensity |
| --- | --- |
| O=C(CSc1ncccn1)N1CCCC1 | 5480 |
| COc1ccc(-c2nc3ccc(Br)cn3c2Cc2ccc(C)cc2)cc1OC | 4350 |
| CCOC(=O)N1CCN(C(=O)Cc2ccc(-n3c(=S)[nH]c4ccccc4c3=O)cc2)CC1 | 10600 |
| CN(C(=O)Cn1nnc(-c2ccc(F)cc2)n1)C1CCS(=O)(=O)C1 (stereo not drawn) | 6480 |
| CCOc1ccc(NC(=O)c2ccc(NC(=O)C3CCCO3)cc2)cc1 (stereo not drawn) | 5940 |
| COCCNC(=O)CSc1nc2c(n1-c1ccccc1)CCCC2 | 3860 |
| CCOc1ccc(-n2c(O)c(/C=N/Nc3nc(C)cc(C)n3)c3ccccc3c2=O)cc1 | 4560 |
| Cc1ccccc1OCC(=O)NNC(=O)c1ccc(-n2cncn2)c([N+](=O)[O-])c1 | 5300 |
| COc1ccc(OCc2ccc(-c3nc4ccccc4c(=O)n3N)o2)cc1 | 2450 |
| NCCCCC(C(=O)O)N(C(=O)OCc1ccccc1)C(=O)OCc1ccccc1 (stereo not drawn) | 4320 |
| COc1ccc(NC2=CC(=S)NC(C)(C)C2)cc1 | 26300 (active) |
| O=C(NCC12CC3CC(C1)CC(CNC(=O)N1CCCC1)(C3)C2)N1CCCC1 | 16800 (active) |
| Cc1ccc(-c2noc(CSc3nnc(-c4ccncc4)n3-c3ccc(F)cc3)n2)cc1 | 21100 (active) |
| CN(C(=O)CN1CCN(c2cc(-c3ccc(OCc4ccccc4)cc3)ncn2)CC1)c1ccccc1 | 2960 |
| O=C(CSc1nc2ccccc2o1)N1CCN(c2ccc(Cl)cc2)CC1 | 6400 |
| O=C(Nc1ccc(N2CCOCC2)cc1)c1cccc2c(-c3ccc(F)c(F)c3)coc12 | 3990 |
| CCOc1ccc(NC(=O)c2cccc3c2C(=O)N(CC2CCCO2)C3)cc1 (stereo not drawn) | 6080 |
| CCOC(=O)C1C(=O)C=C(c2ccc(OC)cc2)CC1c1ccco1 (stereo not drawn) | 2300 |
| Cc1ccc2c(C)c(C(=O)N(C)Cc3ccncn3)oc2c1C | 5730 |
| CCCCOc1ccc(CSC(=N)N)cc1[N+](=O)[O-] | 2600 |
| NCCCNC(=S)NCCCN(Cc1ccc(Cl)cc1)c1ccc(Br)cn1 | 3820 |
| CC(c1ccco1)N(C(=O)Nc1ccccc1)C1CCCCC1 (stereo not drawn) | 20500 (active) |
| OC(c1ccc(Cl)cc1)c1ncc(-c2ccc(Cl)cc2)[nH]1 (stereo not drawn) | 3850 |
| O=C(CSc1nccc(=O)[nH]1)Nc1ccc(N2CCOCC2)c(Cl)c1 | 3800 |

| SMILES | fluorescence intensity |
| --- | --- |
| Cc1ccccc1S(=O)(=O)N1[C@@H](c2cccc(Cl)c2)C(C(=O)OC(C)(C)C)=CC[C@H]1c1ccc(Cl)cc1 | 4430 |
| O=C(C1CCCO1)N(Cc1ccccc1)c1ccccc1 (stereo not drawn) | 16100 (active) |
| COc1ccc(Cl)cc1NC(=O)CN(C)Cc1ccc(OC)c(OC)c1 | 4460 |
| CCSc1nc(-c2ccc(OC)cc2)cc(-c2ccc(OC)cc2)c1C#N | 9530 |
| COc1cc(C2C(C#N)=C(N)Oc3n[nH]c(-c4ccccn4)c32)cc(OC)c1OC (stereo not drawn) | 22700 (active) |
| O=C(COC(=O)c1n[nH]c2ccccc12)Nc1ccccc1Br | 3780 |
| CCCC(NS(=O)(=O)c1ccc(OC)cc1)C(=O)O (stereo not drawn) | 20900 (active) |
| Cc1ccc(C(C)NC(=O)Cn2nc(C)c([N+](=O)[O-])c2C)cc1 (stereo not drawn) | 8570 |
| CCC(C)C(CO)NC(=O)/C=C/[C@H]1O[C@@H](n2cnc3c(NC(=O)c4ccccc4)ncnc32)[C@H](O)[C@@H]1O (stereo partly drawn) | 4240 |
| COCCCn1c(=O)/c(=C/c2ccccc2OC(C)C)s/c1=C(\C#N)C(=O)Nc1ccc(C(=O)O)cc1 | 4090 |
| COc1cccc(C2/C(=C(/O)c3ccc(F)cc3)C(=O)C(=O)N2CCN(C)C)c1 (stereo not drawn) | 4550 |
| CCOc1ccc(NC(=O)Nc2ccc(N(C)C(C)=O)cc2)cc1 | 4350 |
| CC(=O)C1=C(C)NC(=O)NC1c1ccc2c(c1)OCO2 (stereo not drawn) | 4750 |
| Cn1ncc(Br)c1C(=O)NCc1cccs1 | 23700 (active) |
| CCOc1cc(S(=O)(=O)NC2CC(C)(C)NC(C)(C)C2)ccc1F | 4220 |
| Fc1ccc(/C=N/n2c(COc3ccccc3)n[nH]c2=S)cc1 | 3650 |
| CN(C)c1nc(N)nc(CSc2ccccn2)n1 | 19900 (active) |
| Nc1[nH]c(C(=O)c2ccccc2)c(-c2ccncc2)c1C(=O)NCc1cccc2ccccc12 | 5030 |
| Fc1ccc(N2N=C(c3cccs3)CC2c2ccco2)c(F)c1 (stereo not drawn) | 20900 (active) |
| COC(=O)[C@H](CC(C)C)NC(=O)N1CCCCC1C (stereo partly drawn) | 6670 |
| Cc1cccc(CN2CCN(C3CN(Cc4ccccc4)S(=O)(=O)C3)CC2)c1 (stereo not drawn) | 5880 |
